Experimental data taken from ChEMBL document CHEMBL2218924, “A broad activity screen in support of a chemogenomic map for kinase signalling research and drug discovery” (Biochem J, 2013).

Columns and labels:
[1] = target: T1, Serine/threonine-protein kinase Sgk3 (Homo sapiens) (UniProt Q96BR1); conditions: at 1 µM
T1 sequence (whole entry): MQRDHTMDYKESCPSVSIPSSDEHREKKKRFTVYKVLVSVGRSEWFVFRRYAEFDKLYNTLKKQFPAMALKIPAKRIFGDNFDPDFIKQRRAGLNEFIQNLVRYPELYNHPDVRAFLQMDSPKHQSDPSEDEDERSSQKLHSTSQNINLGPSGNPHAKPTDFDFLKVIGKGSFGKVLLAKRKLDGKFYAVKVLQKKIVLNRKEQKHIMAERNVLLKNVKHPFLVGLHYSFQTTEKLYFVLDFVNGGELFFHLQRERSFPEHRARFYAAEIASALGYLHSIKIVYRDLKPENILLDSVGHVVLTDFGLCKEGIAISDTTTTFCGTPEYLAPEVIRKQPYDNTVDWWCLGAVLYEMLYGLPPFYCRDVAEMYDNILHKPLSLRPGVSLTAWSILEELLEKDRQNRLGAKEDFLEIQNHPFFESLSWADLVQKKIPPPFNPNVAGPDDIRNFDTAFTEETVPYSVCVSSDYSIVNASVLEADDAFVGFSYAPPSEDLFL

[2] = target: T1, Serine/threonine-protein kinase Sgk3 (Homo sapiens); conditions: at 10 µM
[3] = target: Serine/threonine-protein kinase SIK1 (Homo sapiens) (UniProt P57059); conditions: at 1 µM
Chain of Serine/threonine-protein kinase SIK1 (Homo sapiens) (P57059 whole entry): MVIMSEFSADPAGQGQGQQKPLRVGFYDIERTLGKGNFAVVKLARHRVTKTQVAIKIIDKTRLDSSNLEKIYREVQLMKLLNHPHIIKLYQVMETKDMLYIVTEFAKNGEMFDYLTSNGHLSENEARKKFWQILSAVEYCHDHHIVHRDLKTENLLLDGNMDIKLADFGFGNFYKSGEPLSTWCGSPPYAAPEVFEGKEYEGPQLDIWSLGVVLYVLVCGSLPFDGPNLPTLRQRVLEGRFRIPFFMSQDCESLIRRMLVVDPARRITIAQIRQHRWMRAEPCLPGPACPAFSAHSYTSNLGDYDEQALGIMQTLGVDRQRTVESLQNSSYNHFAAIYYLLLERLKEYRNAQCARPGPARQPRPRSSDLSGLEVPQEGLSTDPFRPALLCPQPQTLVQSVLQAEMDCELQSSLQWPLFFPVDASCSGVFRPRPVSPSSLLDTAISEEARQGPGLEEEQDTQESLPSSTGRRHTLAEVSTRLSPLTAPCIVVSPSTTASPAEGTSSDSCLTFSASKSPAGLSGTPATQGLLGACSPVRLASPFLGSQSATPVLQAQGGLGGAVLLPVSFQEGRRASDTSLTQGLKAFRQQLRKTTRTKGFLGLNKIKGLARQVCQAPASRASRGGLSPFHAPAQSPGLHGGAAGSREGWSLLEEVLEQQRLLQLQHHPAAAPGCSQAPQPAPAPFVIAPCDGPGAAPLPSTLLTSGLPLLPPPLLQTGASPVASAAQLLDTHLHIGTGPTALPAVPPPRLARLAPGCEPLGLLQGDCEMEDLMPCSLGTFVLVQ

[4] = target: Serine/threonine-protein kinase SIK1 (Homo sapiens) (UniProt P57059); conditions: at 10 µM
[5] = target: SRSF protein kinase 2 (Homo sapiens) (UniProt P78362); conditions: at 1 µM
Chain of SRSF protein kinase 2 (Homo sapiens) (P78362 whole entry, looked up): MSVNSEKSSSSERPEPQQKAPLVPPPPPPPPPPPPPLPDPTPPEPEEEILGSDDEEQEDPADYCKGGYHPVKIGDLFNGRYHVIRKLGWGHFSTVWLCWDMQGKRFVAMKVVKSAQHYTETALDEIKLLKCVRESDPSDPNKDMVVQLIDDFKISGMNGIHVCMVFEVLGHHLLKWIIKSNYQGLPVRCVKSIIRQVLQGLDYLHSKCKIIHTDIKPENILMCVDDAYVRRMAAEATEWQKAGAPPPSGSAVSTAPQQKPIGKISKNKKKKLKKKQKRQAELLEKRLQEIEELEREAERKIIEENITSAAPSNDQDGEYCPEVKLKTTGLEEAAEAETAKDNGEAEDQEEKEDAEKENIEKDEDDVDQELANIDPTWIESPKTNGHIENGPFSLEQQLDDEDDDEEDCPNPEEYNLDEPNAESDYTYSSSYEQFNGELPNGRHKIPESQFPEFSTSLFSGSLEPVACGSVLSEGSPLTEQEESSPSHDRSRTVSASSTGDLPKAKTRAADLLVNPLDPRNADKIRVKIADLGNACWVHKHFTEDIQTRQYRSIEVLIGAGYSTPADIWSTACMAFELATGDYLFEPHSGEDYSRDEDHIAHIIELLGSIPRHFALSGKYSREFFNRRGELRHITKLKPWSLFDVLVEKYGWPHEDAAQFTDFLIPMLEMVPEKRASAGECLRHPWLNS

[6] = target: SRSF protein kinase 2 (Homo sapiens) (UniProt P78362); conditions: at 10 µM

CO[C@H]1[C@@H](OC)C[C@H](C)[C@@H](OC)C2=CC(=O)C=C(NC(=O)/C(C)=C/C=C/[C@H](OC)[C@@H](OC(N)=O)/C(C)=C/[C@@H]1C)C2=O
residual activity [1]: 95%

NC(=O)c1ccc2[nH]c(-c3ccc(Oc4ccc(Cl)cc4)cc3)nc2c1
residual activity [1]: 107%

CCOc1cc2ncnc(Nc3cccc(Br)c3)c2cc1OCC
residual activity [1]: 108%

NC(=O)Nc1sc(-c2ccc(F)cc2)cc1C(N)=O
residual activity [1]: 93%

O=C1NC(=O)/C(=C\c2ccc3nccnc3c2)S1
residual activity [1]: 114%

COc1ccc(C(=O)Nc2sc3c(c2C(N)=O)CCCC3)cc1OC
residual activity [1]: 74%

c1ccc(-c2n[nH]c3c2oc2ccccc23)cc1
residual activity [1]: 94%

O=C1NC(=O)c2cc(Nc3ccc(F)cc3)c(Nc3ccc(F)cc3)cc21
residual activity [1]: 96%

Cn1nc2c3c(cccc31)C(=O)c1ccccc1-2
residual activity [1]: 79%

O=C1Nc2cc(Br)ccc2/C1=C1/Nc2ccccc2/C1=N\O
residual activity [1]: 86%

COc1cc(OC)c(/C=C2\C(=O)Nc3ccccc32)c(OC)c1
residual activity [1]: 92%
residual activity [2]: 84%
residual activity [3]: 106%
residual activity [4]: 93%
residual activity [5]: 104%
residual activity [6]: 86%

Cc1cc2ncc(-c3ccccc3)nc2cc1C
residual activity [1]: 108%

CC(C)n1cnc2/c(=N/c3cccc(Cl)c3)nc(NCCO)[nH]c21
residual activity [1]: 107%

Oc1c2ccccc2c2c3c(cccc13)N=N2
residual activity [1]: 85%

Cc1nc2cc3nc(-c4cccs4)cnc3cc2n1C
residual activity [1]: 94%

CCCCc1c(-c2ccc(O)cc2)[nH]c2nccnc12
residual activity [1]: 98%
